Bioassay records from PubChem BioAssay.
Most compounds without a hit are left out; they make up all but 15% or so of the library.
RORgamma inh = qHTS for inhibitors of ROR gamma transcriptional activity | Drosophila S2 Gal4-RORgamma UAS-luciferase reporter, 20 h | Potency, µM (titrated, usually from 53.6 µM), for inactives: at the highest dose activity change, negative = inhibition, most hits filed as inhibitors | 310,000 compounds, 5.4% hits | AID 2551, 2010; also: nearly all actives have a fitted effect of over 60% in size
Target sequence (P51450 whole entry, looked up, the tested form may be a part): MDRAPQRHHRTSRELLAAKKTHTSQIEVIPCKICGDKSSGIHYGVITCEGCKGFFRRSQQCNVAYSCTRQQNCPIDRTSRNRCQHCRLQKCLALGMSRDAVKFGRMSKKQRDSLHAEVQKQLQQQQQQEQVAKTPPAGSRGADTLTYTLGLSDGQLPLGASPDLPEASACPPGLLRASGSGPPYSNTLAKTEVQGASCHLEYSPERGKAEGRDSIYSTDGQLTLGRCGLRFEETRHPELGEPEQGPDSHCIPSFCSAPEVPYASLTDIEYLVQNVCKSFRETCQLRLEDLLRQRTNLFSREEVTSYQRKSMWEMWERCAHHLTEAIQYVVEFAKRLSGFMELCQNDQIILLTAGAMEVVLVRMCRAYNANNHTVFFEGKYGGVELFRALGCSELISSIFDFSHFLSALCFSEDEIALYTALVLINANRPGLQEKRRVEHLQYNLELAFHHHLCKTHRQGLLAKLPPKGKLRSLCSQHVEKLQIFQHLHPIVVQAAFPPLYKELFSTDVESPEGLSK
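A Gal4/UAS one-hybrid system in insect cells: metallothionein-promoter Gal4–ROR gamma fusion plus Photinus luciferase reporter. Copper sulfate 700 uM final, 20 hr ambient incubation, luminescent detection after 10 min with reagent.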
12-LOX inh = Primary qHTS assay for inhibitors of human arachidonate 12S-lipoxygenase (ALOX12): Round 2. Polyunsaturated fatty acid lipoxygenase ALOX12 (Homo sapiens), P18054. purified 12hLO, xylenol orange hydroperoxide absorbance. Potency, µM (top dose mostly 108 µM), for inactives: at the highest dose activity change, negative = inhibition, hits mostly inhibitors. 580,000 compounds, 1.1% hits. AID 1671190, 2021
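Hydroperoxide product was detected by ferrous iron/xylenol orange as the 573 to 405 nm absorbance ratio. Arachidonic acid at 40 uM (final) was turned over for 30 min at room temperature by 150 nM human 12hLO, pH 7.0 Hepes buffer, after 15 min compound preincubation.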
DT40 TDP1 CPT = qHTS for Inhibitors of human tyrosyl-DNA phosphodiesterase 1 (TDP1): qHTS in cells in presence of CPT | chicken DT40 Tdp1-/-;hTDP1 cells + 20 nM CPT, ATP luminescence, 48 h | Potency, µM (doses to about 46.2 µM), for inactives: at the top dose activity change, negative = growth inhibition, usual class: inhibitors | 420,000 compounds, 12% hits | AID 686979, 2013; also: nearly all actives have a fitted effect of over 55% in size
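Chicken DT40 Tdp1-/- cells complemented with human TDP1, 400 cells/well, exposed to compounds plus 20 nM camptothecin for at least 48 h at 37 C; viability read as ATP content by CellTiter-Glo luminescence.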
DT40 TDP1 no CPT = qHTS for Inhibitors of human tyrosyl-DNA phosphodiesterase 1 (TDP1): qHTS in cells in absence of CPT; DT40 Tdp1-/- hTDP1 cells, no CPT, ATP luminescence, 48 h; Potency, µM (titrated, usually from 46.2 µM), for the others: at the top dose activity change, negative = growth inhibition, hits mostly inhibitors; 420,000 compounds, 15% hits; also: nearly all actives have a fitted effect of over 55% in size
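Camptothecin absent (DMSO only). Human TDP1-complemented DT40 knockout cells, 400 cells/well, 37 °C for minimum 48 hr; ATP measured via CellTiter-Glo, 30 min dark incubation, luminescence.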
ELG1 DNA repair = qHTS screen for small molecules that inhibit ELG1-dependent DNA repair in human embryonic kidney (HEK293T) cells expressing luciferase-tagged ELG1; AID 504467, 2011; HEK293T ELG1-luciferase reporter, luminescence, 16 h; DNA damage induced by 5-fluorouridine; Potency, µM (highest dose often 46.1 µM), inactives show at the top dose activity change, negative = inhibition, usual class: inhibitors; 330,000 compounds, 2.3% hits; also: nearly all actives have a fitted effect of over 55% in size
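Cells (2,000 per well) received 5-fluorouridine plus test compound or DMSO and were incubated 16 hr at 37 °C, 5% CO2. Luciferase activity was read by luminescence 30 min after ONE-Glo addition; signal suppression marked inhibition of damage-induced ELG1 function.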
Gal4-VP16 FLuc = VP16 counterscreen qHTS for inhibitors of ROR gamma transcriptional activity. Drosophila S2 Gal4-VP16 UAS-luciferase, luminescence, 20 h. Potency, µM (highest dose often 53.6 µM), inactives show at the highest dose activity, negative = inhibition, usual class: inhibitors. 310,000 compounds, 3.5% hits. AID 2546, 2010;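 also: Gal4-VP16 expression switched on by copper sulfate through the metallothionein promoter; nearly all actives have a fitted effect of over 50% in size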
ELG1 Luc conf = HTS assay for small molecules that inhibit ELG1-dependent DNA repair in human embryonic kidney (HEK293T) cells expressing luciferase-tagged ELG1: Hit Confirmation | AID 624248, 2012 | Potency, µM (series often up to 46.1 µM), for the others: at the highest dose activity change, negative = inhibition, hits mostly inhibitors | HEK293T ELG1-luciferase levels, luminescence; cells co-treated with 5-fluorouridine | 670 compounds, 68% hits | shares compounds with ELG1 DNA repair; also: nearly all actives have a fitted effect of over 55% in size
ELG1 MMS Luc = MMS-stimulated human ELG1 repair inhibition, confirmed. Potency, µM (series often up to 46.1 µM), inactives show top-dose activity change, negative = inhibition, actives largely listed as inhibitors. 670 compounds, 53% hits. HEK293T luciferase-tagged ELG1 level, MMS stimulated. shares compounds with ELG1 DNA repair. AID 624249; also: nearly all actives have a fitted effect of over 60% in size
ELG1 5-FU = qHTS screen for small molecules that inhibit ELG1-dependent DNA repair: Hit Confirmation with 5FU Viability | shares compounds with ELG1 DNA repair | cell viability with 5-FU, ELG1-dependent repair | Potency, µM (doses to about 46.1 µM), without a hit: at the highest dose activity change, negative = viability loss, hits mostly cytotoxic | 670 tested, under 10 active;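 also: ELG1-luc HEK293T cells cotreated with 5-fluorouridine at 10 µM final; viability measured 16 h after compound addition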
ELG1 MMS cell = qHTS screen for small molecules that inhibit ELG1-dependent DNA repair: Hit Confirmation with MMS Viability. Potency, µM (titrated, usually from 46.1 µM), without a hit: top-dose activity change, negative = viability loss, actives largely listed as cytotoxic. Cell viability with MMS, ELG1-dependent DNA repair. 670 compounds, 33% hits. shares compounds with ELG1 DNA repair;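 also: ELG1-luc HEK293T cells co-treated with 10 µM MMS; viability read 16 h after compound addition; nearly all actives have a fitted effect of over 60% in size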
Cell viab unstim = qHTS screen for small molecules that inhibit ELG1-dependent DNA repair: Hit Confirmation with Unstimulated Viability Assay; Potency, µM (highest dose often 45.9 µM), for inactives: at the highest dose activity change, negative = loss of viability, usual class: cytotoxic; cell viability counter-screen, unstimulated, luminescence; shares compounds with ELG1 DNA repair; 900 compounds, 8% hits;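 also: compound exposure lasted 16 hours before reading; nearly all actives have a fitted effect of over 55% in size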
* hit, by the source's call; ? = inconclusive; · = no result given; [ ] = another dose, or the depositor's remark. Calls follow the shape of the dose curve; as a rule, active = well fitted curve in the direction sought with a large enough effect; inconclusive = small, poorly fitted or top-dose-only effect, or another doubt; inactive = no such curve, though single readings can be large; an effect the other way counts as inactive or inconclusive. % is scaled to controls: 0 for no effect and ±100 for the full control effect; potency is read from the fitted curve at half-maximal effect.

SMILES	RORgamma inh	12-LOX inh	DT40 TDP1 CPT	DT40 TDP1 no CPT	ELG1 DNA repair	Gal4-VP16 FLuc	others
CCOc1ccc2c(c1)C(=O)C(=O)N2CC1COc2ccccc2O1 (stereo not drawn)	2.7%	0.0%	1.16µM*	0.82µM*	-14.2%	-6.4%
COc1ccc(C2=NN(C(=O)COc3ncnc4ccccc34)C(c3ccco3)C2)cc1 (stereo not drawn)	30.9%	0.7%	-69.6%	25.9µM*	4.11µM*	-2.1%	ELG1 Luc conf=?;ELG1 MMS Luc=-2.1%;ELG1 5-FU=?;ELG1 MMS cell=9.0%;Cell viab unstim=7.8%
CC(C)(C)C(=O)N1CCN(c2ccc(Cl)cc2[N+](=O)[O-])CC1	25.2%	-10.2%	-15.6%	-21.5%	9.8%	-3.9%
Clc1ccc(C2C=C(c3ccccc3)Nc3nnnn32)c(Cl)c1 (stereo not drawn)	·	17.8µM*	·	·	·	·
CCNc1ncnc2sc3c(c12)CCN(S(=O)(=O)c1ccccc1)C3	·	5.5%	·	·	·	·
Cc1cc(NC(=O)Cc2ccccc2)c2ccccc2n1	?	2.5%	5.17µM*	2.59µM*	?	3.16µM*	ELG1 Luc conf=?;ELG1 MMS Luc=1.99µM*;ELG1 5-FU=1.1%;ELG1 MMS cell=2.5µM*;Cell viab unstim=?
COc1ccc(Cl)cc1NC(=O)CSc1cc(C)[nH]c(=O)n1	·	-17.6%	-9.2%	-16.9%	·	·
COc1cc(CNn2cnnc2)ccc1OCc1ccccc1F	·	-0.2%	·	·	·	·
COc1ccc2c(c1)CCC/C2=N/OC(=O)c1ccccc1OC	3.8%	-0.4%	-18.6%	?	6.1%	1.8%
O=C(NCC(=O)N1CCN(c2ccccn2)CC1)c1cc2ccccc2[nH]1	·	-24.0%	·	·	·	·
Cc1cnc(-c2ccccc2)n1C1CCN(C(=O)c2ccco2)CC1	·	60.7%	·	·	·	·
Cc1ccc(C(=O)COC(=O)C(Cc2c[nH]c3ccccc23)NC(=O)c2ccc(C(C)(C)C)cc2)cc1 (stereo not drawn)	·	?	18.4µM*	23.1µM*	·	·
CCOc1cc(CNC(=O)c2ncoc2-c2ccc(C)s2)cc(OCC)c1OCC	·	-26.0%	·	·	·	·
CC(C)NC(=O)[C@H]1O[C@H](CCN2CCN(c3ccc(F)cc3)CC2)CC[C@@H]1O	·	35.0%[176 µM]	·	·	·	·
COC(=O)CSc1nnc(-c2sc3ccccc3c2Cl)o1	?	27.5%	-2.9%	-2.6%	8.5%	20µM*
COc1cccc(N2CC(C(=O)N3CCC(C(=O)NCc4cccc(F)c4)C3)NC2=O)c1 (stereo not drawn)	·	9.0%	·	·	·	·
C#CCSc1nc(-c2ccccc2)cc(-c2ccccc2)c1C#N	·	7.1%	?	?	·	·
CCCN1C(=O)c2ccccc2NC1c1ccc(OC)c(COc2ccc([N+](=O)[O-])c(C)c2)c1 (stereo not drawn)	·	·	?	17.8µM*	·	·
CC1CCC(NC(=O)c2nnn3c2COC(c2ccc(F)cc2)C3)CC1 (stereo not drawn)	·	26.0%	·	·	·	·
N#CCCn1cc(/C=C2\NC(=S)N(c3ccccc3)C2=O)c(-c2ccc(-c3ccccc3)cc2)n1	-18.9%	-23.2%	6.51µM*	8.2µM*	0.0%	-6.9%
COc1ccc(N2C(=O)C3C4C=CC(c5ccccc5)(C3C2=O)C2C(=O)N(c3ccc(OC)cc3)C(=O)C42)cc1 (stereo not drawn)	10.0%	?	0.6%	-3.5%	-7.6%	-7.9%
COc1cccc(OC)c1C(=O)NC(=S)NNC(=O)[C@H]1C[C@@H]1c1ccccc1	3.98µM*	1.9%	?	-3.3%	?	-15.6%
Cc1ccc(-c2cc(NC(=O)CCl)n(-c3ccccc3)n2)cc1	6.31µM*	?	-90.5%	7.31µM*	0.0%	5.01µM*
CC(C)c1nc2ccccc2n1CCNC(=O)Cn1nc2c(cc1=O)CCCCC2	·	46.4%	·	·	·	·
Cc1nnc(N2CCCC(C(=O)NCc3cccc(F)c3)C2)c2nn(-c3ccccc3)c(C)c12 (stereo not drawn)	2.1%	-25.4%	?	13µM*	?	-1.2%
O=C(Nc1ccc2oc(-c3ccccc3Cl)nc2c1)c1cncc(Br)c1	-32.4%	0.0%	7.31µM*	11.6µM*	?	?
